{"source": "paper PMC5540273", "about": "(PLoS ONE, 2017);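 further: KINOMEscan kinase panel screen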"}
{"tested_on": "DYRK1A", "conditions": "concentration: 1 μM, replicates: in singlicate; n = 1", "units": {"%Inh": "%"}}
{"smiles": "CCn1c(-c2ccoc2)nc2cnccc21", "note": "[SB-733887]", "%Inh": 10}
{"smiles": "O=c1cc(N2CCOCC2)nc2n(Cc3ccc(F)c(Cl)c3)ccn12", "note": "[GSK2297099]", "%Inh": 12}
{"smiles": "Cc1cccc(-c2nc(Nc3ccc4c(cnn4C)c3)c3ccccc3n2)n1", "note": "[GW876731]", "%Inh": 0}
{"smiles": "Cl.NS(=O)(=O)c1cccc(Nc2cc(-c3ccc(F)cc3)n[nH]2)c1", "note": "[GW824645]", "%Inh": 0}
{"smiles": "COc1cc(Nc2nccc(N3CCC(NC(=O)C4COc5ccccc5O4)C3)n2)cc(OC)c1OC", "note": "(stereo not drawn) [GSK1379761]", "%Inh": 0}
{"smiles": "COC(=O)c1c(-c2ccccc2)c2cc(Br)ccc2c(=O)n1Cc1ccc(NC(=O)CCC(=O)O)cc1", "%Inh": 9}
{"smiles": "CN1C(=O)C(Nc2cc(Cl)c(O)c(Cl)c2)=C(c2ccc(Cl)cc2)C1=O", "note": "[SB-404321]", "%Inh": 0}
{"smiles": "CCC(=O)c1c(-c2ccccc2)c2cc(Cl)ccc2c(=O)n1Cc1cc(S(C)(=O)=O)n(CC(N)=O)n1", "%Inh": 0}
{"smiles": "Nc1ncnc2c1ncn2-c1ccc(Cl)cc1", "note": "[AH2635]", "%Inh": 0}
{"smiles": "O=C(NCc1cccs1)c1cc(C(=O)c2c(Cl)cccc2Cl)c[nH]1", "note": "[GW823670]", "%Inh": 0}
{"smiles": "CCn1c(-c2nonc2N)nc2ccccc21", "note": "[SB-693162/GW549034]", "%Inh": 49}
{"smiles": "O=C(NCCNc1ccnc(Nc2ccc(F)cc2)n1)Nc1ccc2c(c1)OCO2", "note": "[GSK1379882]", "%Inh": 7}
{"smiles": "COc1ccc(Nc2nccc(N3CCC(NS(=O)(=O)c4ccc(NC(C)=O)cc4)C3)n2)cc1", "note": "(stereo not drawn) [GSK1379729]", "%Inh": 8}
{"smiles": "COc1cc2nccc(Nc3cccc(Oc4ccccc4)c3)c2cc1OC.Cl", "note": "[GW284543]", "%Inh": 6}
{"smiles": "O=C(Nc1ccc2c(c1)OCO2)NC1CCN(c2ccnc(NCc3ccc(F)cc3)n2)CC1", "note": "[GSK1379859]", "%Inh": 7}
{"smiles": "Nc1ncnc2c1ncn2-c1cccc(F)c1", "note": "[SKF-97560]", "%Inh": 25}
{"smiles": "COc1ccc(-c2cc3c(C)nc(N)nc3n([C@H]3CC[C@H](O)CC3)c2=O)cn1", "%Inh": 0}
{"smiles": "COc1ccc(CNC(=O)NC2CCN(c3ccnc(Nc4ccc(F)cc4)n3)C2)cc1", "note": "(stereo not drawn) [GSK1379706]", "%Inh": 0}
{"smiles": "Nc1ncnc2c1ncn2-c1cccc2ccccc12", "note": "[SKF-97184]", "%Inh": 0}
{"smiles": "COc1cccc(C2=C(N(C)c3ccccc3)C(=O)NC2=O)c1", "note": "[SB-334865]", "%Inh": 4}
{"smiles": "Nc1nc(N)c2nc(-c3ccccc3)[nH]c2n1", "note": "[SKF-12778]", "%Inh": 34}
{"smiles": "COc1cc2ncn(-c3cc(OCc4ccncc4Br)c(C(N)=O)s3)c2cc1OC", "note": "[GW854278]", "%Inh": 3}
{"smiles": "Nc1n[nH]c2nnc(-c3ccccc3)c(-c3ccccc3)c12", "note": "[GW554060]", "%Inh": 23}
{"smiles": "Nc1nc(-c2ccccc2F)c(-c2ccnc3ccccc23)s1", "note": "[GW560459]", "%Inh": 9}
{"smiles": "Nc1nccc2scc(-c3ccc4c(c3)CCN4C(=O)Cc3ccccc3)c12", "note": "[GSK2576924]", "%Inh": 0}
{"smiles": "Cc1cccc(-c2cc(-c3c[nH]nc3-c3ccccn3)ccn2)c1", "note": "[GW679395]", "%Inh": 24}
{"smiles": "Cc1ccc(-c2ccc3c(ccc4sc5c(c43)NC[C@@H](C)N=C5N(C)C)n2)cn1", "%Inh": 0}
{"smiles": "CCCNC(=O)Nc1ccc(Oc2ncnc3ccn(C)c23)cc1", "%Inh": 16}
{"smiles": "CCCC(=O)Nc1n[nH]c2ncc(-c3cccc4ccccc34)cc12", "note": "[SB-642057]", "%Inh": 30}
{"smiles": "CCC(=O)c1c(-c2ccccc2)c2cc(Cl)ccc2c(=O)n1Cc1ccc(C(=O)O)cc1", "%Inh": 0}
{"smiles": "COc1cc2ncn(-c3cc(OCCCc4ccccc4)c(C(N)=O)s3)c2cc1OC", "note": "[GSK205189]", "%Inh": 7}
{"smiles": "Cc1cc(Nc2nc(-c3cccc(C)n3)nc3ccccc23)ccn1", "note": "[GW872411]", "%Inh": 0}
{"smiles": "COc1ccc(-c2cc3c(C)nc(N)nc3n([C@H]3CC[C@H](OCCO)CC3)c2=O)cn1", "%Inh": 0}
{"smiles": "O=C(Nc1n[nH]c2nc(-c3ccccc3)c(Cl)cc12)C1CC1", "note": "[SB-734909]", "%Inh": 10}
{"smiles": "COc1cc2ncn(-c3cc(OCc4ccc(S(C)(=O)=O)cc4)c(C(N)=O)s3)c2cc1OC", "note": "[GW869979]", "%Inh": 22}
{"smiles": "CN1C(=O)C(Nc2ccccc2)=C(c2ccccc2)C1=O", "note": "[SB-300079]", "%Inh": 0}
{"tested_on": "DYRK1B", "conditions": "concentration: 1 μM, replicates: in singlicate; n = 1", "units": {"%Inh": "%"}}
{"smiles": "CCn1c(-c2ccoc2)nc2cnccc21", "note": "[SB-733887]", "%Inh": 13}
{"smiles": "O=c1cc(N2CCOCC2)nc2n(Cc3ccc(F)c(Cl)c3)ccn12", "note": "[GSK2297099]", "%Inh": 39}
{"smiles": "Cc1cccc(-c2nc(Nc3ccc4c(cnn4C)c3)c3ccccc3n2)n1", "note": "[GW876731]", "%Inh": 20}
{"smiles": "Cl.NS(=O)(=O)c1cccc(Nc2cc(-c3ccc(F)cc3)n[nH]2)c1", "note": "[GW824645]", "%Inh": 0}
{"smiles": "COc1cc(Nc2nccc(N3CCC(NC(=O)C4COc5ccccc5O4)C3)n2)cc(OC)c1OC", "note": "(stereo not drawn) [GSK1379761]", "%Inh": 5}
{"smiles": "COC(=O)c1c(-c2ccccc2)c2cc(Br)ccc2c(=O)n1Cc1ccc(NC(=O)CCC(=O)O)cc1", "%Inh": 48}
{"smiles": "CN1C(=O)C(Nc2cc(Cl)c(O)c(Cl)c2)=C(c2ccc(Cl)cc2)C1=O", "note": "[SB-404321]", "%Inh": 50}
{"smiles": "CCC(=O)c1c(-c2ccccc2)c2cc(Cl)ccc2c(=O)n1Cc1cc(S(C)(=O)=O)n(CC(N)=O)n1", "%Inh": 0}
{"smiles": "Nc1ncnc2c1ncn2-c1ccc(Cl)cc1", "note": "[AH2635]", "%Inh": 0}
{"smiles": "O=C(NCc1cccs1)c1cc(C(=O)c2c(Cl)cccc2Cl)c[nH]1", "note": "[GW823670]", "%Inh": 16}
{"smiles": "CCn1c(-c2nonc2N)nc2ccccc21", "note": "[SB-693162/GW549034]", "%Inh": 16}
{"smiles": "O=C(NCCNc1ccnc(Nc2ccc(F)cc2)n1)Nc1ccc2c(c1)OCO2", "note": "[GSK1379882]", "%Inh": 0}
{"smiles": "COc1ccc(Nc2nccc(N3CCC(NS(=O)(=O)c4ccc(NC(C)=O)cc4)C3)n2)cc1", "note": "(stereo not drawn) [GSK1379729]", "%Inh": 3}
{"smiles": "COc1cc2nccc(Nc3cccc(Oc4ccccc4)c3)c2cc1OC.Cl", "note": "[GW284543]", "%Inh": 0}
{"smiles": "O=C(Nc1ccc2c(c1)OCO2)NC1CCN(c2ccnc(NCc3ccc(F)cc3)n2)CC1", "note": "[GSK1379859]", "%Inh": 14}
{"smiles": "Nc1ncnc2c1ncn2-c1cccc(F)c1", "note": "[SKF-97560]", "%Inh": 13}
{"smiles": "COc1ccc(-c2cc3c(C)nc(N)nc3n([C@H]3CC[C@H](O)CC3)c2=O)cn1", "%Inh": 4}
{"smiles": "COc1ccc(CNC(=O)NC2CCN(c3ccnc(Nc4ccc(F)cc4)n3)C2)cc1", "note": "(stereo not drawn) [GSK1379706]", "%Inh": 0}
{"smiles": "Nc1ncnc2c1ncn2-c1cccc2ccccc12", "note": "[SKF-97184]", "%Inh": 30}
{"smiles": "COc1cccc(C2=C(N(C)c3ccccc3)C(=O)NC2=O)c1", "note": "[SB-334865]", "%Inh": 0}
{"smiles": "Nc1nc(N)c2nc(-c3ccccc3)[nH]c2n1", "note": "[SKF-12778]", "%Inh": 13}
{"smiles": "COc1cc2ncn(-c3cc(OCc4ccncc4Br)c(C(N)=O)s3)c2cc1OC", "note": "[GW854278]", "%Inh": 8}
{"smiles": "Nc1n[nH]c2nnc(-c3ccccc3)c(-c3ccccc3)c12", "note": "[GW554060]", "%Inh": 0}
{"smiles": "Nc1nc(-c2ccccc2F)c(-c2ccnc3ccccc23)s1", "note": "[GW560459]", "%Inh": 4}
{"smiles": "Nc1nccc2scc(-c3ccc4c(c3)CCN4C(=O)Cc3ccccc3)c12", "note": "[GSK2576924]", "%Inh": 19}
{"smiles": "Cc1cccc(-c2cc(-c3c[nH]nc3-c3ccccn3)ccn2)c1", "note": "[GW679395]", "%Inh": 0}
{"smiles": "Cc1ccc(-c2ccc3c(ccc4sc5c(c43)NC[C@@H](C)N=C5N(C)C)n2)cn1", "%Inh": 0}
{"smiles": "CCCNC(=O)Nc1ccc(Oc2ncnc3ccn(C)c23)cc1", "%Inh": 68}
{"smiles": "CCCC(=O)Nc1n[nH]c2ncc(-c3cccc4ccccc34)cc12", "note": "[SB-642057]", "%Inh": 0}
{"smiles": "CCC(=O)c1c(-c2ccccc2)c2cc(Cl)ccc2c(=O)n1Cc1ccc(C(=O)O)cc1", "%Inh": 39}
{"smiles": "COc1cc2ncn(-c3cc(OCCCc4ccccc4)c(C(N)=O)s3)c2cc1OC", "note": "[GSK205189]", "%Inh": 0}
{"smiles": "Cc1cc(Nc2nc(-c3cccc(C)n3)nc3ccccc23)ccn1", "note": "[GW872411]", "%Inh": 2}
{"smiles": "COc1ccc(-c2cc3c(C)nc(N)nc3n([C@H]3CC[C@H](OCCO)CC3)c2=O)cn1", "%Inh": 0}
{"smiles": "O=C(Nc1n[nH]c2nc(-c3ccccc3)c(Cl)cc12)C1CC1", "note": "[SB-734909]", "%Inh": 3}
{"smiles": "COc1cc2ncn(-c3cc(OCc4ccc(S(C)(=O)=O)cc4)c(C(N)=O)s3)c2cc1OC", "note": "[GW869979]", "%Inh": 20}
{"smiles": "CN1C(=O)C(Nc2ccccc2)=C(c2ccccc2)C1=O", "note": "[SB-300079]", "%Inh": 17}
